# Assay outcomes deposited in PubChem BioAssay by National Center for Advancing Translational Sciences (NCATS).
# Compounds with a hit are over-represented: about 5.9% of the library has one in this group of screens.
# VP16 counter = VP16 counterscreen qHTS for inhibitors of ROR gamma transcriptional activity | Drosophila S2 Gal4-VP16 UAS-luciferase, luminescence, 20 h | Potency, µM (top dose mostly 53.6 µM), usual class: inhibitors | hit rate 3.5% among 310,000 | AID 2546, 2010;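 note: Gal4-VP16 expression switched on by copper sulfate through the metallothionein promoter; nearly all actives have a fitted effect of over 50% in size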
# RORg inh = qHTS for inhibitors of ROR gamma transcriptional activity. Nuclear receptor ROR-gamma (Mus musculus), P51450. Drosophila S2 Gal4-RORgamma UAS-luciferase reporter, 20 h. Potency, µM (titrated, usually from 53.6 µM), usual class: inhibitors. hit rate 5.4% among 310,000. AID 2551, 2010; note: nearly all actives have a fitted effect of over 60% in size
# Target sequence (P51450 whole entry, looked up, the tested form may be a part): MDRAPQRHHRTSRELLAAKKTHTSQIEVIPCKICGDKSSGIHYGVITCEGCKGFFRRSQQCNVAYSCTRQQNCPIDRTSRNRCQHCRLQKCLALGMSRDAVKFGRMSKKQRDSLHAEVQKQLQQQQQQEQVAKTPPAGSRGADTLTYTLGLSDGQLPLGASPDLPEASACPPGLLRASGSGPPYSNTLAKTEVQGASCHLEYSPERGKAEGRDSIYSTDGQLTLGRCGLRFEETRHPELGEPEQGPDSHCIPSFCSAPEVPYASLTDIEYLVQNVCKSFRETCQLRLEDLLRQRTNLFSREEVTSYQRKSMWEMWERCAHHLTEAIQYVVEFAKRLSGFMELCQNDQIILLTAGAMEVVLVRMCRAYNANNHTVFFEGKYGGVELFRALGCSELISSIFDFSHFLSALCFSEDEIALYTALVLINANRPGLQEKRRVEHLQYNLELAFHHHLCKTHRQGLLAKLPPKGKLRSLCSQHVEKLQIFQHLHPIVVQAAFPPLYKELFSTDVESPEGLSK
#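 Luminescence from a UAS-regulated Photinus luciferase reporter in stably transfected Drosophila Schneider cells is measured; decreased signal marks ROR gamma inhibition. Fusion expression is induced by 700 uM copper sulfate for 20 hr.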
# GLP1R inv ag = qHTS of GLP-1 Receptor Inverse Agonists (Inhibition Mode); Glucagon-like peptide 1 receptor (Homo sapiens), P43220; HEK293 GLP-1R CRE-luciferase, luminescence, 24 h; GLP-1R form is constitutively active; Potency, µM (highest dose often 38.3 µM), usual class: inhibitors; hit rate 1.6% among 410,000; note: nearly all actives have a fitted effect of over 55% in size
#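 Stable HEK293 clone (constitutively active GLP-1R + cAMP-response luciferase); 200 cells/uL plated, 12 h pre-culture, compound 24 hr, 37 deg C/5% CO2; detection reagent 12 min RT; luminescence.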
# HEK293 tox = qHTS of GLP-1 Receptor Inverse Agonists: Cytotox Screen; HEK293 cAMP-luciferase reporter cells, luminescence, 24 h; Potency, µM (doses to about 38.3 µM), usual class: inhibitors; hit rate 0.13% among 410,000; AID 624418, 2012;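 note: loss of luciferase light is scored as toxicity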
#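 Cells in DMEM/10% Nu serum/1% pen-strep, 1536-well format. Pre-incubated 12 h, dosed with 23 nL compound, incubated a further 24 h. Luciferase detection, 12 min at room temp, luminescence.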
# GLP-1R agonist = qHTS of GLP-1 Receptor Agonists. HEK293 GLP-1R CRE-luciferase, luminescence, 4-6 h; cells express a hypersensitive GLP-1R form. Potency, µM (doses to about 45.6 µM), usual class: activators. hit rate 0.007% among 380,000. AID 624172, 2012
# Numbers stand for hits; 0 = inactive; ? = inconclusive; - = not tested or not shown; [ ] = dose if it differs, or a comment. Calls come from the whole dose curve; as a rule, active = well fitted curve in the direction sought with a large enough effect; inconclusive = small, poorly fitted or top-dose-only effect, or another doubt; inactive = no such curve, though single readings can be large; an effect the other way counts as inactive or inconclusive.
SMILES,VP16 counter,RORg inh,GLP1R inv ag,HEK293 tox,GLP-1R agonist
CCCOc1ccc(C(=O)NC(=S)NNC(=O)c2c(-c3ccccc3)noc2C)cc1,?,4µM,0,0,0
Cc1cccc(CNC(=O)c2oc3c(c2C)-c2nn(Cc4cccc(Cl)c4)cc2CC3)c1,-,-,?,0,-
COc1cc2c(cc1OC)C(C)N(C(=S)Nc1ccccc1)CC2 (centres undefined),0,?,0,0,0
Fc1cc(F)c2nc(Nc3nc4cc5c(cc4s3)OCO5)sc2c1,?,16µM,?,0,0
CCc1ccc(N/C(SCc2cccc(F)c2)=C(/C#N)C(=O)NCc2ccco2)cc1,6.3µM,1.6µM,?,0,0
Cc1cccc2[nH]c3c(N4CCC5(CC4)OCCO5)ncnc3c12,5.01µM,11.2µM,0,0,0
CN(C)c1ccc(C=C2SC(=S)N(Cc3ccco3)C2=O)cc1,-,-,0,0,0
O=C(c1ccc2c(c1)N(Cc1cccc(Cl)c1)C(=O)c1ccccc1S2(=O)=O)N1CCc2ccccc21,-,-,0,0,-
O=C(N/N=C\c1ccccc1)c1sccc1-n1cccc1,0,?,0,0,0
O=C(NCCc1ccc(Cl)cc1)c1ccc(CS(=O)Cc2cccc(Cl)c2)o1 (centres undefined),-,-,?,0,-
COc1ccccc1-c1nnc(NC(=O)C(C)SC2=NCCS2)s1 (centres undefined),?,13µM,0,0,0
O=C(Nc1cc(F)ccc1F)N1CCN(c2ccnc3cc(Cl)ccc23)CC1,12.6µM,0,0,0,0
CCCc1nc(SC)ncc1C(=O)N1CCN(c2ccc(Cl)cc2)CC1,-,-,?,0,-
Cc1cccc2nc(CSc3nnc4ccccn34)cn12,?,11µM,?,0,0
O=C(Nc1nc(-c2ccccn2)cs1)c1ccco1,0,7.1µM,0,?,0
CC(c1ccncn1)N(C)Cc1nc(-c2ccc(C(F)(F)F)cc2)no1 (centres undefined),7.1µM,3.2µM,?,0,0
COC(=O)c1cn[nH]c1NC(=S)Nc1ccccc1C,?,5.6µM,0,0,0
CC1(C)C2CC[C@]1(C)[C@@H](O)C2,0,0,-,-,0
O=c1c2ccccc2sn1-c1ccccc1F,-,-,14µM,10µM,0
CCNC(=S)NNC(=O)c1cc(-c2cccc(C)c2)nc2ccccc12,8.9µM,3.5µM,0,0,0
CCc1ccc(-n2nc(C)c3c(C)cc(=O)n(CC(=O)Nc4cc(Cl)ccc4OC)c32)cc1,-,-,0,0,-
Fc1ccc(C2CC(c3cccs3)=NN2c2ccccc2)cc1 (centres undefined),0,0,?,0[7.66 µM],0
CC(=O)c1ccc(N2CCN(C(=O)CCCn3c(=S)[nH]c4cc5c(cc4c3=O)OCO5)CC2)cc1,?,11µM,0,0,0
Cc1cn2c(=O)cc(COC(=O)c3cccc(NC(=O)c4ccccc4C)c3)nc2s1,-,-,0,0,-
C=CCN1CN(CCc2ccccc2)CNC1=S,15.8µM,1.58µM,0,0,0
SMILES,VP16 counter,RORg inh,GLP1R inv ag,HEK293 tox,GLP-1R agonist
COc1ccc(NC(=S)NC(NC(=O)/C=C/c2ccccc2)C(Cl)(Cl)Cl)cc1 (centres undefined),?,?,?,0,0
O=C(N/N=C/c1ccsc1)c1ccc2c(c1)OCO2,-,-,0,0,0
CC1CC2=C(NC(=S)NC2c2ccc(F)cc2)/C(=C/c2ccc(F)cc2)C1 (centres undefined),7.1µM,1.6µM,0,0,0
O=C1C2C3C=CC(C3)C2C(=O)N1CCN1CCN(S(=O)(=O)c2ccc3ccccc3c2)CC1 (centres undefined),0,0,11.2µM,0,0
Cc1ccc(Cl)cc1,0,0,-,-,-
COc1ccc([N+](=O)[O-])cc1NC(=S)NC(C)=O,0,0,0,0,0
O=C(Cn1cc(C(=O)C2CC2)c2ccccc21)Nc1ccc(Br)cc1,-,-,0,0,-
Oc1ccccc1/C=N/NC(=S)NC1CC2C=CC1C2 (centres undefined),5.01µM,3.16µM,7.94µM,0,?
CCc1ccccc1OCC(=O)Nc1nc(-c2cccnc2)cs1,11µM,3.2µM,?,?,0
Cc1cccc(N2CCN(C(=O)CCCn3c(=S)[nH]c4cc5c(cc4c3=O)OCO5)CC2)c1C,4.5µM,3.2µM,?,0,0
